An excerpt weighted towards active compounds, which were near 6.7% of everything screened.
Pf Dd2 inh – blocks growth of Plasmodium falciparum Dd2 parasites; activity change, % at 10 µM; AID 1159554; P. falciparum Dd2 growth, SYBR Green, 72 h; hits give low values; 94,000 compounds, 2.3% hits; in the data active = activity change below about -80%; inconclusive = no clear call, values can overlap the other calls
C diff growth – blocks growth of Clostridium difficile | Clostridium difficile clinical isolate growth, OD600, 24 h; hits give low values | growth activity, negative = inhibition, % at 16 µg/mL (by protocol) | 86,000 compounds, 0.25% hits | AID 1259249;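 active = mean growth activity at or below -80% and every replicate also at or below -80%; inconclusive = mean at or below -80% but some replicate above -80%; inactive = mean growth activity above -80%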
T cruzi growth-1 – blocks T. cruzi growth in NIH3T3 culture | 77,000 compounds, 5.9% hits | AID 624255 | inhibition, % at 8.34 µM | T. cruzi beta-gal in NIH3T3, GalScreen luminescence, 90 h;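 active = mean inhibition above about 93%, with at least 55% of replicates each passing it, limit read from the data, passing the limit was not always enough; inconclusive = only one of those two conditions holds; inactive = neither condition holds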
T cruzi growth-2 – blocks T. cruzi growth in NIH3T3 host cells. T. cruzi beta-gal in NIH3T3, GalScreen luminescence, 90 h. shares compounds with T cruzi growth-1. inhibition, % at 8.35 µM. 5,600 compounds, 72% hits;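 active = mean replicate inhibition above about 95% and at least 55% of replicates individually reaching it, limit read from the data; inconclusive = only one of the two criteria is met; inactive = neither criterion is met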
T cruzi growth-3 – Trypanosoma cruzi proliferation inhibition. AID 651740. 5,600 compounds, 21% hits. T. cruzi beta-gal in NIH3T3, GalScreen luminescence, 90 h. shares compounds with T cruzi growth-1. inhibition, % at 2.09 µM;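 active = mean inhibition above about 95%, with at least 55% of replicates also reaching it, limit read from the data; inconclusive = meets just one of the two conditions; inactive = meets neither condition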
3T3 cytotox – kills mouse NIH/3T3 fibroblasts; shares compounds with T cruzi growth-1; AID 651742; cytotoxicity (signal decrease), % at 8.35 µM; 5,600 compounds, 14% hits; NIH/3T3 viability, CellTiter-Glo ATP luminescence, 90 h;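 active = mean signal decrease across replicates above about 35% based on untreated-well scatter, with enough replicates individually passing, limit read from the data; inconclusive = no rule stated though some were filed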
3T3 cytotox 2 – kills mouse NIH/3T3 fibroblasts; inhibition, % at 24.9 µM; NIH/3T3 viability, CellTiter-Glo ATP luminescence, 90 h; 5,600 compounds, 56% hits; AID 651744; shares compounds with T cruzi growth-1;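 active = mean loss of cell viability signal at or above a set limit, and enough replicates individually reaching it; inconclusive = meets only the mean limit or only the replicate share; inactive = meets neither condition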
Hits are given with their value; 0 = inactive; ? = inconclusive; - = not tested or not shown.

SMILES	Pf Dd2 inh	C diff growth	T cruzi growth-1	T cruzi growth-2	T cruzi growth-3	3T3 cytotox	3T3 cytotox 2
C[C@H](NC(=O)[C@H]1[C@H](CO)[C@H]2Cn3c(cccc3=O)[C@@H]1N2CCC(F)(F)F)c1ccccc1	-	0	0	-	-	-	-
CCS(=O)(=O)N1CCCCN2[C@H](C1)[C@@H](c1ccc(-c3ccccc3)cc1)[C@@H]2CO	0	0	0	-	-	-	-
Cc1noc(C)c1NC(=O)N(C)C[C@@H]1Oc2ncc(C#Cc3ccccc3)cc2C(=O)N([C@H](C)CO)C[C@@H]1C	0	0	0	-	-	-	-
C[C@@H]1CCCCO[C@@H](CN(C)CC2CCCCC2)[C@@H](C)CN([C@H](C)CO)C(=O)c2cc(NC(=O)Nc3ccc(C(F)(F)F)cc3)ccc2O1	0	0	0	-	-	-	-
C[C@@H]1CN([C@@H](C)CO)C(=O)c2cc(NC(=O)c3ccccc3)ccc2O[C@@H](C)CCCCO[C@H]1CN(C)Cc1ccc(C(=O)O)cc1	0	0	0	-	-	-	-
O=C(C[C@H]1CC[C@H]2[C@@H](COC[C@@H](O)CN2Cc2cccc(C(F)(F)F)c2)O1)NCCc1ccncc1	0	0	0	-	-	-	-
C[C@@H]1CN([C@H](C)CO)S(=O)(=O)c2ccc(-c3ccccc3)cc2O[C@@H]1CN(C)S(=O)(=O)c1ccccc1F	0	0	122	100	0	0	36
CCS(=O)(=O)N1CC2(C1)[C@@H](c1ccccc1)[C@@H](CO)N2Cc1ccc(F)cc1	0	0	-	-	-	-	-
CN(C)CC(=O)N[C@H]1CC[C@@H](CC(=O)O)O[C@H]1CO	0	0	-	-	-	-	-
O=C(Nc1ccc(Cl)cc1)N[C@H]1CC[C@H](CCNC(=O)c2cc(Cl)cc(Cl)c2)O[C@@H]1CO	0	0	-	-	-	-	-
CN1[C@@H]2c3ccc(-c4ccncc4)c(=O)n3C[C@@H]2[C@@H](CO)[C@@H]1C(=O)NC1Cc2ccccc2C1	0	0	0	-	-	-	-
O=C(C[C@H]1C[C@H]2c3cc(NS(=O)(=O)c4ccc(F)cc4)ccc3O[C@H]2[C@@H](CO)O1)NCc1ccc(Oc2ccccc2)cc1	0	-	119.5	101.1	0	0	0
COc1ccc(NC(=O)N(C)C[C@H]2Oc3ccc(NC(=O)CCC(F)(F)F)cc3C(=O)N([C@H](C)CO)C[C@H]2C)cc1	0	0	0	-	-	-	-
Cc1noc(C)c1S(=O)(=O)N(C)C[C@H]1OCCCC[C@H](C)Oc2ccc(NC(=O)C3CCCCC3)cc2C(=O)N([C@@H](C)CO)C[C@H]1C	0	0	0	-	-	-	-
C/C=C/c1ccc(C2[C@@H]3CN(S(=O)(=O)c4ccccc4)C[C@H]2N3)cc1 (stereo partly drawn)	0	0	-	-	-	-	-
CC(C)C#Cc1cnc2c(c1)C(=O)N([C@@H](C)CO)C[C@@H](C)[C@@H](CN(C)Cc1cncnc1)O2	0	0	0	-	-	-	-
CC(=O)N1CCCCN2[C@@H](CO)[C@@H](c3ccc(-c4ccc(C)cc4)cc3)[C@@H]2C1	0	0	106	0	0	36	66
CS(=O)(=O)N1[C@@H]2Cn3c(cccc3=O)[C@H]1[C@@H](C(=O)NCc1ccccc1)[C@@H]2CO	-	0	0	-	-	-	-
C[C@H]1CN([C@@H](C)CO)S(=O)(=O)c2ccc(C3=CCCCC3)cc2O[C@H]1CN(C)C(=O)C1CCCCC1	0	0	122.7	104.5	0	0	107.3
C[C@@H]1CN([C@@H](C)CO)C(=O)c2cc(C#Cc3ccccn3)cnc2O[C@H]1CN(C)Cc1cncnc1	0	0	104.8	101.7	0	0	0
COc1ccc2c3c([nH]c2c1)[C@H](CO)N(Cc1ccccc1)CC31CN(C(=O)Cc2ccccc2)C1	0	-	-	-	-	-	-
C/C=C/c1ccc(C2[C@@H]3CN(C(=O)Nc4ccccc4F)C[C@H]2N3)cc1 (stereo partly drawn)	0	0	-	-	-	-	-
C[C@H](CO)N1C[C@H](C)[C@@H](CN(C)Cc2ccccc2)OCCCC[C@H](C)Oc2ccc(NS(C)(=O)=O)cc2C1=O	0	0	99	0	0	0	0
C[C@H](CO)N1C[C@H](C)[C@@H](CN(C)S(C)(=O)=O)Oc2ccc(NC(=O)Nc3cccc4ccccc34)cc2CC1=O	0	0	0	-	-	-	-
CCC(=O)N1CCCCN2[C@H](C1)[C@H](c1ccc(/C=C/c3ccccc3)cc1)[C@@H]2CO	0	0	105	0	0	0	103
SMILES	Pf Dd2 inh	C diff growth	T cruzi growth-1	T cruzi growth-2	T cruzi growth-3	3T3 cytotox	3T3 cytotox 2
C[C@@H]1CCCCO[C@H](CN(C)Cc2ccc(C(F)(F)F)cc2)[C@@H](C)CN([C@H](C)CO)C(=O)c2cc(NC(=O)CCCN(C)C)ccc2O1	0	0	0	-	-	-	-
COc1ccccc1-c1ccc([C@H]2[C@@H](CO)N(C(=O)C3CCC3)[C@H]2C#N)cc1	0	0	98.7	0	0	0	0
C[C@@H]1CN([C@@H](C)CO)C(=O)c2c(c3ccccc3n2C)-c2ccccc2CO[C@H]1CN(C)C(=O)c1ccncc1	0	0	0	-	-	-	-
C[C@@H]1CN([C@H](C)CO)C(=O)c2cc(/C=C/c3ccccc3)cnc2O[C@H]1CN(C)Cc1ccc2c(c1)OCO2	0	0	121	100	?	38	104
CC(C)NC(=O)N(C)C[C@H]1Oc2cc(-c3ccncc3)ccc2S(=O)(=O)N([C@@H](C)CO)C[C@H]1C	0	0	?	0	0	0	0
CC(C)CC#Cc1ccc2c(c1)O[C@H](CN(C)C(=O)c1cccc(F)c1)[C@H](C)CN([C@H](C)CO)S2(=O)=O	0	0	126	104	108	0	104
Cc1cccc(S(=O)(=O)N2CCCCN3[C@@H](CO)[C@H](c4ccc(-c5ccncc5)cc4)[C@@H]3C2)c1	0	0	98	107	0	0	46
COc1cccc(S(=O)(=O)N(C)C[C@@H]2Oc3ncc(C#Cc4cccc(F)c4)cc3C(=O)N([C@H](C)CO)C[C@@H]2C)c1	0	0	110	102	0	0	33
O=C(NC1CCCC1)N1CCCCN2[C@H](CO)[C@@H](c3ccc(-c4cccnc4)cc3)[C@@H]2C1	0	0	0	-	-	-	-
C[C@H](CO)N1C[C@H](C)[C@H](CN(C)Cc2ccc(-c3ccccc3)cc2)Oc2c(NS(=O)(=O)c3ccccc3)cccc2C1=O	0	-	0	-	-	-	-
C/C=C/c1ccc([C@@H]2[C@H](CO)N(CCC(F)(F)F)C23CN(C(=O)CN(C)C)C3)cc1	0	0	-	-	-	-	-

Source: PubChem
